Values without a mark were called inactive. Calls of active or inactive are those of the source. Calls come from the whole dose curve; as a rule, active = well fitted curve in the direction sought with a large enough effect; inconclusive = small, poorly fitted or top-dose-only effect, or another doubt; inactive = no such curve, though single readings can be large; an effect the other way counts as inactive or inconclusive.
Assay: qHTS for small molecule inhibitors of Yes1 kinase: Counter Assay (AID 686950);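 note: no kinase present so only ADP-Glo detection of a fixed ADP amount is tested; luminescence from ADP-Glo reporting ADP in a fixed ATP and ADP mixture; 0% = DMSO wells with ATP plus ADP and -100% = ATP-only wells without ADP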
Settings: series mostly up to 76.9 µM; activity change, negative = inhibition: at the top concentration
Procedure, shortened: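 Enzyme-free ADP-Glo interference check: compounds were preincubated 20 min in buffer, then an ATP/ADP mix (0.08 mM ATP, 0.02 mM ADP final) was added for 60 min at room temperature before two-step ADP-Glo luminescence detection.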

| Compound | activity change, negative = inhibition [%] |
| --- | --- |
| Cc1ccnc(NS(=O)(=O)c2ccc(NC(=O)Nc3ccc(S(=O)(=O)Nc4nccc(C)n4)cc3)cc2)n1 | 2.48 |
| OCCC#Cc1nc(-c2ccc(F)cc2)c(-c2ccncc2)n1CCCc1ccccc1 | -1.94 |
| Nc1nc2[nH]cc(CCc3ccc(C(=O)N[C@@H](CCC(=O)O)C(=O)O)cc3)c2c(=O)[nH]1 | -2.16 |
| CC(C)C[C@H](NC(=O)[C@@H](O)[C@H](N)Cc1ccccc1)C(=O)O | -0.52 |
| CC(C)c1onc(-c2c(Cl)cccc2Cl)c1COc1ccc(/C=C/c2cccc(C(=O)O)c2)c(Cl)c1 | -0.232 |
| CCC(=O)N[C@H]1CC[C@H](C(=O)N(C)c2ccc(-c3nc4ccccc4o3)cc2)C1 | 2.56 |
| Clc1ccc(Nc2nnc(Cc3ccncc3)c3ccccc23)cc1 | 4.88 |
| COc1cc(Oc2ccnc3cc(OC)c(OC)cc23)ccc1NC(=O)NC(C)c1nccs1 (stereo not drawn) | 2.44 |
| Cc1cc2c(C(C)C)c(O)c(O)c(C=O)c2c(O)c1-c1c(C)cc2c(C(C)C)c(O)c(O)c(C=O)c2c1O | -2.03 |
| CC(=O)NC(C)c1ccc(Oc2ccc(OC(C)C)cc2)cc1 (stereo not drawn) | 0.466 |
| COc1ccc(CCN2CCN(CCCc3ccccc3)CC2)cc1OC | 3.28 |

Assay: qHTS for compounds that reverse cellular toxicity of Amyloid beta (A-beta) peptide in yeast: LOPAC Validation Assay (AID 720559);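 note: plate controls were DMSO for no effect and equimolar ferric chloride plus clioquinol rescue for full effect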
Settings: yeast expressing A-beta; series mostly up to 46.1 µM; growth rescue, positive = activation: at the top concentration
Procedure, shortened: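 Medium dispensed, compounds pinned, A-beta yeast suspension added; plates held at 30 C for 48 hr; absorbance measured at 600 nm to gauge growth; values scaled between DMSO and FeCl3/clioquinol (equimolar) controls.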

| Compound | growth rescue, positive = activation [%] | outcome |
| --- | --- | --- |
| Nc1nc2c(ncn2COCCO)c(=O)[nH]1 | 1.2 |  |
| CCOC(=O)N1CCC(=C2c3ccc(Cl)cc3CCc3cccnc32)CC1 | 10.2 |  |
| OC(CCN1CCCCC1)(c1ccccc1)C1CC2C=CC1C2 (stereo not drawn) | -4.08 |  |
| CCCCNc1cc(C(=O)O)cc(S(N)(=O)=O)c1Oc1ccccc1 | -11.2 |  |
| CC(C)C[C@H](NC(=O)[C@@H](O)[C@H](N)Cc1ccccc1)C(=O)O | -3.73 |  |
| O=C1CCc2cc(OCCCCc3nnnn3C3CCCCC3)ccc2N1 | 3.29 |  |
| NCCCC(N)(C(=O)O)C(F)F (stereo not drawn) | -0.967 |  |
| CCN(CC)CCCC(C)Nc1ccnc2cc(Cl)ccc12 (stereo not drawn) | -3.58 |  |
| Cc1ccc(N(CC2=NCCN2)c2cccc(O)c2)cc1 | -2.29 |  |
| CN1CCN(CCCN2c3ccccc3Sc3ccc(C(F)(F)F)cc32)CC1 | -6.45 |  |
| CC(C[N+](C)(C)C)OC(N)=O (stereo not drawn) | -0.646 |  |
| Cc1cnc(NC(=O)C2=C(O)c3ccccc3S(=O)(=O)N2C)s1 | -15.8 |  |
| C1COC(NC(C2CC2)C2CC2)=N1 | -3.74 |  |
| N=c1nc(N2CCCCC2)cc(N)n1O | -0.559 |  |
| CC(C)NCC(O)COc1ccc(COCCOC(C)C)cc1 (stereo not drawn) | -3.42 |  |
| Cc1cc2c(C(C)C)c(O)c(O)c(C=O)c2c(O)c1-c1c(C)cc2c(C(C)C)c(O)c(O)c(C=O)c2c1O | -9.68 |  |
| CC(C)(C)NCC(O)c1ccc(O)c(CO)c1 (stereo not drawn) |  | inactive |
| Clc1cccc(Cl)c1NC1=NCCN1 | -4.46 |  |
| Cc1cn[nH]c1 | -7.84 |  |
| CCOC(=O)C1=C[C@]2(CC)CCCN3CCc4c(n1c1ccccc41)[C@@H]32 | -4.91 |  |
| Nc1ccc(S(=O)(=O)Nc2ccnn2-c2ccccc2)cc1 | -7.4 |  |
| CCn1cc(C(=O)O)c(=O)c2cc(F)c(N3CCNC(C)C3)c(F)c21 (stereo not drawn) | 4.25 |  |
| NNCCc1ccccc1 | 7.33 |  |
| O=C(O)COCCN1CCN(C(c2ccccc2)c2ccc(Cl)cc2)CC1 (stereo not drawn) | -1.27 |  |
| O=c1n(CCCN2CCN(c3cccc(Cl)c3)CC2)nc2ccccn12 | -4.71 |  |
| c1ccc([C@H]2CN3CCSC3=N2)cc1 | -6.14 |  |
| NCCc1ccc(O)c(O)c1 | -8 |  |
